Outcome and Potency data for 21 molecules are collected here from PubChem BioAssay AID2104 (National Center for Advancing Translational Sciences (NCATS), 2009).

Records with an inconclusive call do not appear. Calls of active or inactive are those of the source. Calls come from the whole dose curve.

Thyrotropin receptor (Homo sapiens), sequence (P16473 whole entry, looked up): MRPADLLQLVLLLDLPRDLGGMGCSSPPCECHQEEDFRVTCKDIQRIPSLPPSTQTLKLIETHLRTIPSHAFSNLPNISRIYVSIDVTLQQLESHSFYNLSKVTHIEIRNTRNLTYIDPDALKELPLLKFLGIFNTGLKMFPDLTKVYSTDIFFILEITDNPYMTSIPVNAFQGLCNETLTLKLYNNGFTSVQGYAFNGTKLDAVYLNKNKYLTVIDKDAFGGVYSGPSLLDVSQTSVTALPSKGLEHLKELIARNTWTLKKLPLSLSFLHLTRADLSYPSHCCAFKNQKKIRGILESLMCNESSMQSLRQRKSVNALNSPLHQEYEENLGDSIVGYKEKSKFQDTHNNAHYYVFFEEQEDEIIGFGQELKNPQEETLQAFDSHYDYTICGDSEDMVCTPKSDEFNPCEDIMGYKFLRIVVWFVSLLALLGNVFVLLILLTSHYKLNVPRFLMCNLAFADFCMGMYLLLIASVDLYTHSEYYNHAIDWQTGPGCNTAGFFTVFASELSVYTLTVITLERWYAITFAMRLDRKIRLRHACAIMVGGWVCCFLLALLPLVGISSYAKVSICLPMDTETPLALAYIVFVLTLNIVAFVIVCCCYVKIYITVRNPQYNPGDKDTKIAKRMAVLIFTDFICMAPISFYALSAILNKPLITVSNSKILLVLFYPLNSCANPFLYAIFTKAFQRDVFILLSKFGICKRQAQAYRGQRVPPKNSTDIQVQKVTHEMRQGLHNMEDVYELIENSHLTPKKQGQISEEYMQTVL

For this experiment, the target named is Thyrotropin receptor (Homo sapiens) (UniProt P16473). Put plainly: Secondary Concentration-Response Assay for Agonists of the Thyroid Stimulating Hormone Receptor: ELISA Activity Detection. Conditions: HEK293-TSHR cells, cAMP ELISA luminescence, 1 h. The source says:
NIH Chemical Genomics Center [NCGC] NIH Molecular Libraries Screening Centers Network [MLSCN] MLSCN Grant: 1 X01 MH080680-01 PI Name: Dr. Marvin Gershengorn, NIH NCGC Assay Overview: Confirmation of Thyroid Stimulating Hormone Receptor Agonists TSH is an alpha/beta heterodimeric glycoprotein hormone secreted from the anterior pituitary gland which belongs to the glycoprotein hormone family. The actions of TSH are mediated by a seven-transmembrane receptor, which upon TSH binding couples preferentially to the G-alpha (s) protein (Gs), resulting in activation of adenylate cyclase and increase in cyclic adenosine 3', 5' monophosphate (cAMP). The TSH receptor (THSR) is mainly expressed in thyroid follicular cells and regulates their growth and function. Recombinant TSH is used to activate TSHR in patients with thyroid cancer receiving thyroid hormone suppression therapy and to screen for residual tumor after surgery, but it is expensive and must be administered intramuscularly. An orally active small molecule TSHR agonist would serve as an invaluable research tool for studying TSHR pharmacology and physiology, and would have multiple advantages in therapeutic settings. However, no selective small molecule agonist of the TSH receptor exists, and no small molecule screen for TSHR agonists has ever been reported. A confirmatory assay of putative TSHR agonists was conducted on a HEK 293 cell line stably expressing the TSHR, using an orthogonal detection technology to measure cAMP stimulation: an ELISA based cAMP competition assay using cAMP-Screen Direct System (Applied Biosystems, Foster City , CA).
NCGC Assay Protocol Summary: HEK 293 cells expressing TSHR were cultured for 24 h before incubation for 1 h in serum-free DMEM containing 1 mM 3-isobutyl-1-methylxanthine (IBMX) (SIGMA) and small molecule ligands in a humidified 5% CO2 incubator at 37C. Following aspiration of the medium, cells were lysed using lysis buffer of the cAMP-Screen DirectTM System (Applied Biosystems). The cAMP content of the cell lysate was determined using the method described in the manufacturer#s protocol. An enzyme substrate with a luminescent enhancer generates glow light emission kinetics. Light signal intensity, which is inversely proportional to the cAMP level in the sample, is measured in a luminometer (Perkin Elmer, 1420 Multilabel, Victor 3) for 3 seconds/well 30 min after substrate addition. Potencies (i.e., EC50) of the ligands were obtained from dose-response curves by data analysis with GraphPad Prism 4 software for Windows.
Background: ELISA stands for enzyme-linked immunosorbent assay.
On to `COc1ccc(C2Nc3ccccc3C(=O)N2CCO)cc1COc1ccc(NC(C)=O)cc1` (stereo unspecified), for which the molecule was classed as inactive. Still for that read-out and setting: the entry for `COc1ccc(C2Nc3ccccc3C(=O)N2CCCN(C)C)cc1COc1ccc(NC(C)=O)cc1` (stereo unspecified) is “inactive”.

Take `COc1ccc(-c2nc3ccccc3c(=O)n2Cc2ccco2)cc1COc1ccc(NC(C)=O)cc1`: the Potency was 0.93 µM (active). With `COc1ccc(C2Nc3ccc(O)cc3C(=O)N2Cc2ccccc2)cc1COc1ccc(NC(C)=O)cc1` (stereo unspecified), the Potency was 0.33 µM (active). With `COc1ccc(C2Nc3ccccc3C(=O)N2Cc2ccccc2)cc1COc1ccc(NC(C)=O)cc1` (stereo unspecified), the Potency was 0.29 µM (active). With `COCc1cc(C2Nc3ccccc3C(=O)N2Cc2ccccc2)ccc1OC` (stereo unspecified), the result was inactive. On to `COc1ccc(C2Nc3ccccc3C(=O)N2Cc2ccccc2)cc1COc1ccc(C#N)cc1` (stereo unspecified), for which the result was inactive.

As to `CCCCN1C(=O)c2ccccc2NC1c1ccc(OC)c(COc2ccc(NC(C)=O)cc2)c1` (stereo unspecified), the Potency is 0.83 µM (active). Take `COc1ccc(C2Nc3cccc(O)c3C(=O)N2Cc2ccccc2)cc1COc1ccc(NC(C)=O)cc1` (stereo unspecified): the Potency was 0.09 µM (active). In the case of `O=C1c2ccccc2NC(c2ccccc2)N1Cc1ccco1` (stereo unspecified), the call was inactive.

Turning to `COc1ccc(C2Nc3ccccc3C(=O)N2Cc2ccccc2)cc1COc1cccc(F)c1` (stereo unspecified), the result was inactive. As for `COc1ccc(-c2nc3ccccc3c(=O)n2Cc2ccccc2)cc1COc1ccc(NC(C)=O)cc1`, the Potency was 0.96 µM (active). Consider `COc1ccc(C2Nc3cccc(O)c3C(=O)N2Cc2ccccc2)cc1` (stereo unspecified), for which the molecule was classed as inactive. As for `COc1ccc(C2NC(=O)c3ccccc3N2)cc1COc1ccc(NC(C)=O)cc1` (stereo unspecified), the call was inactive. Regarding `COc1ccc(C2Nc3ccccc3C(=O)N2CCc2ccccc2)cc1COc1ccc(NC(C)=O)cc1` (stereo unspecified), the Potency was 0.43 µM (active). Turning to `COc1ccc(-c2nc3cccc(O)c3c(=O)n2Cc2ccccc2)cc1COc1ccc(NC(C)=O)cc1`, the Potency is 0.55 µM (active).

With `COc1ccc(C2Nc3cccc(F)c3C(=O)N2Cc2ccccc2)cc1COc1ccc(NC(C)=O)cc1` (stereo unspecified), the Potency is 0.28 µM (active). Turning to `COc1ccc(C2Nc3cccc(O)c3C(=O)N2Cc2ccccc2)cc1CSc1ccc(NC(C)=O)cc1` (stereo unspecified), the Potency was 0.018 µM (active).

Take `COc1ccc(C2Nc3cccc(NS(C)(=O)=O)c3C(=O)N2Cc2ccccc2)cc1COc1ccc(NC(C)=O)cc1` (stereo unspecified): the Potency was 0.98 µM (active). For the molecule `COc1ccc(C2Nc3ccccc3C(=O)N2Cc2ccco2)cc1COc1ccccc1` (stereo unspecified), the outcome was inactive. As to `COc1ccc(C2Nc3ccccc3C(=O)N2Cc2ccccc2)cc1CSc1ccc(NC(C)=O)cc1` (stereo unspecified), the Potency is 0.08 µM (active).
